GLP-1R inv ag = GLP-1 receptor (human) inverse agonism. P43220. AID 624417. Potency, µM (titrated, usually from 38.3 µM), for the others: at the top dose activity change, negative = inhibition, hits mostly inhibitors. HEK293 GLP-1R CRE-luciferase, luminescence, 24 h; GLP-1R form is constitutively active. 410,000 tested, 1.6% active; further: on the % scale 0 is the no-effect control and ±100 the full control effect; nearly all actives have a fitted effect of over 55% in size
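Cells are plated, allowed 12 hours at 37 deg C, then treated with compounds for 24 hr before luciferase detection reagent is added and luminescence is read after 12 min at room temperature. The HEK293 line carries constitutively active GLP-1R with a cAMP-responsive reporter.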
GLP-1R agonist = activates the human GLP-1 receptor. HEK293 GLP-1R CRE-luciferase, luminescence, 4-6 h; cells express a hypersensitive GLP-1R form. Potency, µM (top dose mostly 45.6 µM), for inactives: top-dose activation, usual class: activators. 380,000 tested, 0.007% active; further: % of control where 0% means no effect
rTrxR1 inhibitor = blocks rat thioredoxin reductase 1; O89049; recombinant rTrxR1, NADPH fluorescence consumption, selenite substrate; Potency, µM (series often up to 114 µM), for inactives: at the top dose activity change, negative = inhibition, hits mostly inhibitors; 390,000 tested, 1% active; AID 588453; further: on the % scale 0 is the no-effect control and ±100 the full control effect; nearly all actives have a fitted effect of over 65% in size
Target sequence (O89049 whole entry, looked up): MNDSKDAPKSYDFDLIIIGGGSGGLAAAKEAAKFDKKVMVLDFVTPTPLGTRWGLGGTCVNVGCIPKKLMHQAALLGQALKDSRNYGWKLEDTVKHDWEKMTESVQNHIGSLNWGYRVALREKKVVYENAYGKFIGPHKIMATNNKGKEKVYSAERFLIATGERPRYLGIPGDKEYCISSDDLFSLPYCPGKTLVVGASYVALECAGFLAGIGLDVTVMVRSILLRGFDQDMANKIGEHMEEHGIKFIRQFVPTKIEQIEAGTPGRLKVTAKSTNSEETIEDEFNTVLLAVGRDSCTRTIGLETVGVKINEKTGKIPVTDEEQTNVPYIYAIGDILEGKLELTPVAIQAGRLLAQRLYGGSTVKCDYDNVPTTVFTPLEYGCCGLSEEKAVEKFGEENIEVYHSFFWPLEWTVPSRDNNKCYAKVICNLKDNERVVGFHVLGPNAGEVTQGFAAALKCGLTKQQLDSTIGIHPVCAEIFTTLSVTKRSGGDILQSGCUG
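Rat TrxR1 (90 nM in the dispensed reagent) was pre-reduced with 400 uM NADPH for 5 min at room temperature, then incubated with compound for 15 min. After 400 uM selenite was added, NADPH fluorescence (Ex 340/Em 450 nm) was followed for 8 min.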
TrxR1 substrate = substrates of rat thioredoxin reductase 1; Potency, µM (highest dose often 114 µM), without a hit: top-dose activity change, negative = substrate turnover; AID 588456; O89049; purified TrxR1 substrate turnover, NADPH consumption readout; 390,000 tested, 0.01% active; further: on the % scale 0 is the no-effect control and ±100 the full control effect; nearly all actives have a fitted effect of over 50% in size
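Rat TrxR1, dispensed at 90 nM, was prereduced with 400 uM NADPH (final) for 5 min at ~22 deg C, then incubated with compound 15 min before 400 uM selenite. A first-read NADPH fluorescence drop versus no-compound background flagged substrates.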
HEK293 tox = cytotoxicity in counter-screen for GLP-1R inverse agonists; 410,000 tested, 0.13% active; HEK293 cAMP-luciferase reporter cells, luminescence, 24 h; AID 624418; Potency, µM (series often up to 38.3 µM), inactives show at the highest dose activity change, negative = inhibition, hits mostly inhibitors;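 further: loss of luciferase light is scored as toxicity; on the % scale 0 is the no-effect control and ±100 the full control effect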
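Cells in DMEM/10% Nu serum/1% pen-strep, 1536-well format. Pre-incubated 12 h, dosed with 23 nL compound, incubated a further 24 h. Luciferase detection, 12 min at room temp, luminescence.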
mIDH1 inhibitor = blocks human mutant IDH1 R132H enzyme | O75874 | IDH1-R132H enzyme, NADPH consumption, diaphorase/resazurin fluorescence | Potency, µM (top dose mostly 76.6 µM), inactives show at the highest dose activity change, negative = inhibition, usual class: inhibitors | 390,000 tested, 0.093% active | AID 602179; further: on the % scale 0 is the no-effect control and ±100 the full control effect; nearly all actives have a fitted effect of over 65% in size
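IDH1-R132H (0.5 ug/mL dispensed) in pH 7.5 Tris buffer was preincubated 30 min with compound, then given a substrate mix of 0.016 mM NADPH and 2 mM alpha-KG for 80 min at room temperature; remaining NADPH was read by diaphorase/resazurin fluorescence.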
Numbers without * were called inactive; ? = inconclusive; / = no result given; [ ] = remark or other dose. An excerpt weighted towards active compounds, which were near 2.7% of everything screened. The call rests on the fitted dose curve; in most records, active means well fitted curve in the direction sought with a large enough effect; inconclusive means small, poorly fitted or top-dose-only effect, or another doubt; inactive means no such curve, though single readings can be large; an effect the other way counts as inactive or inconclusive. Potency means the concentration at half of the fitted maximal effect.

SMILES | GLP-1R inv ag | GLP-1R agonist | rTrxR1 inhibitor | TrxR1 substrate | HEK293 tox | mIDH1 inhibitor
O=C(Cc1cccs1)NCc1ccc2c(c1)OCO2 | 145% | 0% | -14% | -12% | 25% | 0%
CCN(CC)CCn1c(=N)n(CC(O)COc2ccccc2C)c2ccccc21 (stereo unspecified) | 10µM* | / | 32% | 45% | ? | /
CC(=O)Nc1nnc(-c2ccc3c(c2)CCCC3)o1 | ? | -5% | 39% | 4% | ? | 21%
Cc1ccc(N2C(=O)N(CC(=O)Nc3cc(C)cc(C)c3)C(=O)C2C)cc1 (stereo unspecified) | 4µM* | 23% | 9% | 1% | -9% | 0%
COc1ccc(S(=O)(=O)N(C(=O)c2ccncc2)c2ccc3oc(C)c(C(C)=O)c3c2)cc1 | 3.2µM* | / | ? | -10% | -25% | 38%
COc1cccc(NC(=S)N2CCCN(Cc3ccc(F)cc3)C2)c1 | ? | 16% | 14% | 4% | 0% | 4%
Cc1sc(C(C2C(=O)CC(C)(C)CC2=O)C2C(=O)CC(C)(C)CC2=O)cc1[N+](=O)[O-] | 8% | -2% | 2µM* | -7% | -11% | -2%
CCN1CCN(CC(=O)Nc2cc(S(=O)(=O)N(CC)c3ccccc3)ccc2Cl)CC1 | 10µM* | 8% | 5% | -1% | ? | -6%
COc1ccc(NC(=O)C[C@H]2C(=O)N(Cc3cccnc3)C[C@@H]2Cc2ccccc2)cc1 | 2% | -5% | / | / | 0% | 14%
CC1C(=O)N(Cc2cn(Cc3ccco3)nn2)CCS(=O)(=O)N1Cc1ccc(-c2ccc(Cl)cc2)cc1 (stereo unspecified) | 11µM* | -2% | / | / | -20% | -19%
Cc1ccc(/C=N/N(C)S(=O)(=O)c2ccc(C)cc2)cc1 | 10µM* | 7% | -5% | -7% | 7% | 5%
O=S(=O)(Nc1nc2ccccc2nc1Nc1cccc(S(=O)(=O)N2CCCCC2)c1)c1ccccc1 | 11µM* | -18% | -12% | 15% | -29% | -3%
Cc1cc(C)nc(N/C=C(\C#N)C(=O)c2cccc(CSc3ccccc3)c2)n1 | / | / | 0% | -4% | / | /
NS(=O)(=O)c1ccccc1 | 15% | 15% | 18% | 6% | -7% | -2%
COc1ccc(C(NC(C)=O)c2ccc3cccnc3c2O)cc1OC (stereo unspecified) | / | / | 1% | -5% | / | /
CSc1ccc(CCNC(=O)c2ccc(-n3c(C)cc4c3CCC(C)C4)cc2)cc1 (stereo unspecified) | 5% | / | -3% | -5% | -2% | 1%
CC1CCc2nc(-c3cc4ccc(O)cc4oc3=O)sc2C1 (stereo unspecified) | / | / | 17% | 53% | / | /
Cc1ccc(Nc2nc(NCc3ccco3)nc3nccnc23)c(C)c1 | / | / | 1% | 0% | / | /
COc1ccccc1CNc1nc(NC(C)C)nc2ccsc12 | ? | 3% | / | / | ? | /
COc1cccc(C(=O)NC2=NCCS2)c1 | ? | -8% | 24%[57.1 µM] | 8%[57.1 µM] | -8% | 12%
CC(=O)c1c(C)nc2nc(-c3ccccc3)nn2c1C | 1% | 0% | 13% | -1% | 7% | -8%
COc1ccc(S(=O)(=O)n2nc(-c3ccc(Cl)cc3)cc2N)cc1 | 10µM* | 4% | 26% | 3% | -19% | 4%
Cc1ccc(Nc2c3c(nc4nncn24)CCC3)cc1 | 13% | / | -2% | 5% | -3% | /
CC1=Nc2ccccc2/C1=C/c1sc(=N)n(-c2nccs2)c1O | 2.5µM* | 3% | -12% | -11% | ? | -5%
Cc1ccc(S(=O)(=O)c2nc(S(C)(=O)=O)sc2N2CCCCCC2)cc1 | -10% | -5% | 4% | -9% | -17% | 21%
SMILES | GLP-1R inv ag | GLP-1R agonist | rTrxR1 inhibitor | TrxR1 substrate | HEK293 tox | mIDH1 inhibitor
CC(C)(C)OC(=O)[C@H](Cc1ccccc1)NC(=O)c1nc[nH]c1C(=O)N[C@@H](Cc1ccccc1)C(=O)OC(C)(C)C | 10µM* | 0% | 15% | -12% | 0% | 1%[38.3 µM]
COc1cccc(CCNC(=O)c2ccc(Cn3c(SCc4ccccc4)nc4cccnc43)cc2)c1 | -24% | / | 26% | 14% | 0% | -6%
O=C(NCc1ccccc1)c1nc(S(=O)(=O)Cc2ccc(F)cc2)ncc1Cl | ? | / | 3.5µM* | -1% | ? | 29%
Cc1ccccc1NS(=O)(=O)c1ccc2[nH]c3c(c2c1)CCCCC3 | 10µM* | 0% | 4% | -2% | -12% | -7%
C[C@@H]1CN([C@@H](C)CO)C(=O)Cc2cc(NC(=O)Nc3ccc(C(F)(F)F)cc3)ccc2O[C@@H]1CN(C)S(=O)(=O)c1ccc(Cl)cc1 | 5.6µM* | -5% | 7%[57.1 µM] | 7%[57.1 µM] | ? | -3%
O=C(CCN1CCN(c2ccccc2)CC1)Nc1cccc(Br)c1 | 11µM* | 0% | 13%[57.1 µM] | -2%[57.1 µM] | 14% | 14%
Cc1c(C(=O)NC(C)c2ccccc2)sc2ncnc(N(C)C3CCCCC3)c12 (stereo unspecified) | 11µM* | / | 7%[57.1 µM] | -4%[57.1 µM] | 7% | 0%
c1ccc2c(c1)CCN(c1nc(CN3CCOCC3)nc3sc4c(c13)CCCC4)C2 | 8.9µM* | 21% | -19% | 2% | 4% | -26%
C=CCOC(=O)C1=C(C)N=c2s/c(=C3\C(=O)N(CC(=O)O)c4ccccc43)c(=O)n2C1c1ccc(OC)cc1 (stereo unspecified) | -22% | -2% | 35µM* | -11% | -15% | 6%
Cc1ccc(Nc2nnc(-c3ccc(C)c(S(=O)(=O)N4CCOCC4)c3)c3ccccc23)c(C)c1 | 13% | / | 11% | 5% | -4% | -11%
O=C1C(Cc2ccccc2)Nc2ncnc(N3CCN(c4ccccc4)CC3)c2N1Cc1ccc(Cl)cc1 (stereo unspecified) | 11µM* | -4% | 11%[57.1 µM] | 10%[57.1 µM] | 34% | 0%
COc1ccc(NC(=O)CSc2nnc(-c3cccs3)o2)cc1 | 24% | / | 4% | 0% | 1% | 6%
NNC(=O)c1cccc(S(=O)(=O)Nc2cccc(C(F)(F)F)c2)c1 | -6% | 0% | 23% | -1% | 7% | -6%
CCCCCCCCNS(=O)(=O)CCNCCCC | ? | 12% | -15% | -5% | 1% | 9%
Cc1ccc(C)c(N2CCN(S(=O)(=O)c3ccc4[nH]c5c(c4c3)CCCCC5)CC2)c1 | ? | -5% | 7% | -4% | -11% | -8%
COc1ccc(/C=N/Nc2cc(C)nc(-n3nc(C)cc3C)n2)c(OC)c1 | 1.3µM* | -7% | -20% | -14% | ? | -5%
O=C(NCCc1csc(-c2ccc(C(F)(F)F)cc2)n1)c1ccc(F)c(F)c1 | 10µM* | -2% | 26%[57.1 µM] | 4%[57.1 µM] | -12% | -3%
Cc1ccc(C)n1-c1ccc(C(=O)NCc2ccncc2)cc1 | 9% | 3% | 45µM* | 0% | -9% | 6%

Screening data deposited in PubChem BioAssay by National Center for Advancing Translational Sciences (NCATS).
